Assay [1] in a line: Viability qHTS for spleen associated tyrosine kinase inhibitor (SYKi) drug resistant MV4-11 cells (AID 1963824). Note: nearly all actives have a fitted effect of over 35% in size. The essentials: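 SYK-inhibitor-resistant MV4-11 AML cells were seeded at 500 per well onto compound and cultured 72 hours (37 °C, 5% CO2). CellTiter-Glo was then added, and after 10 min at room temperature, luminescence gave viability.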
Assay [2] in a line: Cellular viability qHTS for adrenocortical cancer (ACC) cell line SW-13 (AID 1963989).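 For activity (max response): cells grown in serum-free medium with ITS supplement; % is set by controls: 0 for no effect and ±100 for the full control effect.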 Note: nearly all actives have a fitted effect of over 65% in size. As to conditions: SW-13 ACC cells viability, CellTiter-Glo, 48 h; activity (max response): stronger effect = lower value. The essentials: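 Compound titrations (up to 46 uM final, in DMSO) were applied to SW-13 cells for 48 h at 37C/5% CO2. Reading used CellTiter-Glo after 20 min at room temperature; fitted curves yielded IC50 and efficacy.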

The nature of assay [3]: Quantitative highthroughput screen to assess conditional lethalithy of SEM cells grown in Human Plasma-Like Medium with dialyzed fetal bovine serum (HPLM+ds) (AID 1963882). Note: nearly all actives have a fitted effect of over 35% in size. The method in brief:
(§1)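 Each medium arm—HPLM with 10% dialyzed FBS, or RPMI1640 with 5 mM glucose and 10% untreated or dialyzed FBS—was screened against an 11-point, 3-fold compound titration for 48 h at 37 °C, with CellTiter-Glo luminescence as endpoint.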

Assay [4] can be described thus: Quantitative highthroughput screen to assess conditional lethalithy of SEM cells grown in RPMI1640 with unreated serum (RPMI+s) (AID 1963883). Note: nearly all actives have a fitted effect of over 35% in size. The method in brief: as §1
Assay [5] is described as follows: Quantitative highthroughput screen to assess conditional lethalithy of SEM cells grown in RPMI1640 with dialyzed fetal bovine serum (RPMI+ds) (AID 1963884). Note: nearly all actives have a fitted effect of over 35% in size. The essentials: as §1
The nature of assay [6]: Cellular viability qHTS for adrenocortical cancer (ACC) cell line NCI-H295R (AID 1963990). Note: nearly all actives have a fitted effect of over 60% in size. The method in brief: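 Readout: CellTiter-Glo luminescence, 20 min RT. Exposure: 48 h, 37C/5% CO2. Cells: NCI-H295R, ITS-DMEM serum-free. Range: up to 46 uM. Analysis: 4PL fit, IC50 plus efficacy.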

“And” between values parts separate entries of the source, which are not always exact repeats. Identical values can stand only once. Inconclusive results are not listed. Values without a mark were called inactive. The source made the active and inactive calls. Calls come from the whole dose curve; as a rule, active = well fitted curve in the direction sought with a large enough effect; inconclusive = small, poorly fitted or top-dose-only effect, or another doubt; inactive = no such curve, though single readings can be large; an effect the other way counts as inactive or inconclusive.
Potency is the fitted concentration of half-maximal effect.

`C=C1c2cccc(O)c2C(O)=C2C(=O)[C@]3(O)C(O)=C(C(N)=O)C(=O)[C@@H](N(C)C)[C@@H]3[C@@H](O)[C@H]12`: in assay [1], the Potency result was “inactive”. Further, in assay [2], the activity (max response) is 3.29%.
Regarding `C=CC(=O)N[C@H]1CN(c2nc(Nc3cn(C)nc3OC)c3ncn(C)c3n2)C[C@@H]1F`, the Potency in assay [1] is 18.6 µM (active); in assay [2], 0.199 µM (active).
On to `Nc1nc(N)c2nc(-c3cccc(O)c3)c(-c3cccc(O)c3)nc2n1`, for which the values for the Potency in assay [1], in assay [3] and in assay [4] were 14.6 µM (active), 10.5 µM (active) and 18.7 µM (active), respectively.
For `Cn1cncc1[C@@](N)(c1ccc(Cl)cc1)c1ccc2c(c1)c(-c1cccc(Cl)c1)cc(=O)n2C`, the Potency was 2.35 µM (active) in assay [1] and 3.72 µM (active) in assay [5]. In addition, the activity (max response) in assay [2] is -19.2%. Further, the Potency result in assay [6] is “inactive”.
As for `CC(=O)c1c(C)c2cnc(Nc3ccc(N4CCNCC4)cn3)nc2n(C2CCCC2)c1=O`, the Potency in assay [1] is 184 nM (active) and 5.25 µM (active); in assay [4], 4.69 µM (active); in assay [6], 25.1 µM (active).
Consider `Cc1cnc(NC(=O)c2cc(Oc3cnc(C(=O)N(C)C)nc3)c3cc(C)oc3c2)cn1`, for which the Potency entry in assay [1] was “inactive”. Further, in assay [2], the activity (max response) was -13.9%.
The corresponding values for `C=CCN1C[C@H](C(=O)N(CCCN(C)C)C(=O)NCC)CC2c3cccc4[nH]cc(c34)C[C@H]21` (some centres not stated) are 16.6 µM (active) and -6.18%.
For `CN[C@@H](C)C(=O)N[C@@H]1C(=O)N(Cc2c(C)ccc3ccccc23)c2ccc(C#N)cc2N(C(C)=O)[C@H]1C` the same measures were 13.2 µM (active) and 3.96%.
For `CCCCNc1c(C(=O)OCC)c(C)nc2c1cnn2CC` the same measures were “inactive” and -16.9%.
In the case of `CS(=O)(=O)N(Cc1ccco1)CC(O)Cn1c2ccccc2c2ccccc21` (configuration not stated), the Potency was 16.4 µM (active) and 16.6 µM (active) in assay [1]; 18.7 µM (active) in assay [3]; 14.8 µM (active) in assay [4]; 5.9 µM (active) in assay [5].
In the case of `C[C@@H](Nc1cc(F)cc(F)c1)c1cc(C(=O)N(C)C)cc2c(=O)cc(N3CCOCC3)oc12`, the Potency in assay [1] was 2.31 µM (active) and 6.61 µM (active). The activity (max response) in assay [2] was -10.8%.
In the case of `CCOC(=O)NNc1nncc2ccccc12`, the Potency result in assay [1] was “inactive”. For the same molecule, the activity (max response) in assay [2] is 4.25%.
For `Nc1ccc(O)c(C(=O)O)c1`, the Potency entry in assay [1] and in assay [6] was “inactive” each time. Besides, the activity (max response) in assay [2] is 6.74%.
Turning to `O=C(NO)C1(CS(=O)(=O)c2ccc(Oc3ccc(Cl)cc3)cc2)CCOCC1`, the Potency in assay [1] is 16.6 µM (active); in assay [2], 25.1 µM (active).
With `NS(=O)(=O)c1cc2c(cc1Cl)CN(C1CCCCC1)C2=O`, the Potency entry in assay [1] was “inactive”. The activity (max response) in assay [2] is 0.796%.
As for `CNC(=O)Cn1cc(-c2ccc3c(c2)C(F)CC32NC(=O)N(CC(=O)N(Cc3ccc(F)cc3)[C@@H](C)C(F)(F)F)C2=O)cn1` (some centres not stated), the Potency in assay [1] was 0.132 µM (active). The activity (max response) in assay [2] is 8.67%. In assay [6], the Potency result is “inactive”.
For `CC(C)[C@H](CO)Nc1nc(Nc2ccc(C(=O)O)c(Cl)c2)c2ncn(C(C)C)c2n1` the same measures were 16.6 µM (active), 10.6% and “inactive”.
Turning to `Nc1nc(Nc2ccc3c(c2)CC[C@@H](N2CCCC2)CC3)nn1-c1cc2c(nn1)-c1ccccc1CCC2`, the Potency was 0.417 µM (active) in assay [1] and 14.1 µM (active) in assay [2].
Turning to `Cc1ccnc(NS(=O)(=O)c2ccc(N)cc2)n1`, the Potency entry in assay [1] was “inactive”. Further, the activity (max response) in assay [2] is 8.12%.
For `CC(C)C[C@@H]1NC(=O)[C@@H](C(C)C)NC(=O)[C@@H]2CCCN2C(=O)[C@@H](CC(=O)O)NC(=O)[C@@H](Cc2c[nH]c3ccccc23)NC1=O` the same measures were 9.34 µM (active) and -0.875%.
For `Nc1ccc(F)cc1NC(=O)c1ccc(CNC(=O)/C=C/c2cccnc2)cc1`, the Potency in assay [1] is 0.833 µM (active); in assay [2], 11.2 µM (active); in assay [6] it was 3.55 µM (active).
Turning to `CN(C)[C@@H]1C(=O)C(C(N)=O)=C(O)[C@@]2(O)C(=O)C3=C(O)c4c(O)ccc(Cl)c4[C@@H](O)[C@H]3C[C@@H]12`, in assay [1], the Potency was 8.41 µM (active). In addition, the activity (max response) in assay [2] was -3.2%.
With `CC(=O)O[C@]1(C(C)=O)CC[C@H]2[C@@H]3C=C(Cl)C4=CC(=O)[C@@H]5C[C@@H]5[C@]4(C)[C@H]3CC[C@@]21C`, in assay [1], the Potency was 14.6 µM (active). In addition, the activity (max response) in assay [2] is -7.85% and -11.2%.
As to `CN[C@@H]1[C@@H](O)[C@@H](O[C@@H]2[C@@H](O)[C@H](O[C@H]3O[C@H](CN)[C@@H](O)[C@H](O)[C@H]3O)[C@@H](N)C[C@H]2NC(=O)C(O)CN)OC[C@]1(C)O` (some centres not stated), the Potency entry in assay [1] was “inactive”. For the same molecule, the activity (max response) in assay [2] is -3.06%.
As for `CCCCCCCCCCCCCC[N+](C)(C)C`, the Potency in assay [1] is 1.33 µM (active); in assay [2], 4.61 µM (active).
On to `CCOC(=N)c1nc2ccc3ncnc(Nc4cc(F)c(F)cc4Cl)c3c2s1`, for which, in assay [1], the Potency was 7.42 µM (active). Also, in assay [2], the activity (max response) is -16.7%.

(Values after PubChem BioAssay (NCATS).)
